Screening results deposited in PubChem by The Scripps Research Institute Molecular Screening Center.
An excerpt weighted towards active compounds, which were near 2.2% of everything screened.
MOR-DOR inv ag: inverse agonists of human mu-delta opioid receptor heterodimerization. 0.21% of 340,000 active. inhibition, % at 9.3 µM. AID 504357. cell-based MOR-DOR heterodimer luminescence, inverse agonism; in the data active = inhibition above about 22%, passing the limit was not always enough;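 note: 0% = cells with DMSO and 100% = wells without cells with DMSO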
Target sequence (P35372 whole entry, looked up): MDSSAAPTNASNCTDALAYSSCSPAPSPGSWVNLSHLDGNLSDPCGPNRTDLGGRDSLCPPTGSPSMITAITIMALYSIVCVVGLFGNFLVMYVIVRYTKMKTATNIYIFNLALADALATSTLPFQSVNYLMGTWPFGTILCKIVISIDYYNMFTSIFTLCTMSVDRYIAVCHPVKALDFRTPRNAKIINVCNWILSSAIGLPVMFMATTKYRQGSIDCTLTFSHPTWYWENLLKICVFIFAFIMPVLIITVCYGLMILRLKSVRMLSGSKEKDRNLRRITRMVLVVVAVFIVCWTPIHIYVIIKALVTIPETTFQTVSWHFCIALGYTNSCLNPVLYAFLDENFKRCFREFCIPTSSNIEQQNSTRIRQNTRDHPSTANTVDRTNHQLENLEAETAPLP
Target sequence (P41143 whole entry, looked up): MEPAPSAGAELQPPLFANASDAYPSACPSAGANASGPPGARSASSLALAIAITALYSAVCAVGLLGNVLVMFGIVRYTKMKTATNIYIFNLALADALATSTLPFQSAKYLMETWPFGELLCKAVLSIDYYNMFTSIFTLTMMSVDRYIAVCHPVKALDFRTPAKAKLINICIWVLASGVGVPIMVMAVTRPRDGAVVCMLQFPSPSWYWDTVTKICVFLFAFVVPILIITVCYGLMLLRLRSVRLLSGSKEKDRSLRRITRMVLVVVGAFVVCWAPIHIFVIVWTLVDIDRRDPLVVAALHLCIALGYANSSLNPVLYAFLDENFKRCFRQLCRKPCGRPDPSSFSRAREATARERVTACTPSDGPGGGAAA
HTR5A inv ag: counter-screen for OPRM1-OPRD1 inverse agonists: human HTR5A inverse agonism; P47898; HTR5A cell line, luminescence; 0.083% of 340,000 active; inhibition, % at 9.3 µM; in the data active = inhibition mostly above about 23%, no sharp cut-off; inactive = mostly below about 18%;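 note: 0% = cells with DMSO and 100% = no-cell wells with DMSO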
HTR5A ag: counter-screen for OPRM1-OPRD1 agonists: human HTR5A agonism; activation, % at 9.3 µM; P47898; 0.61% of 340,000 active; HTR5A agonist assay, luminescence, cell-based; in the data active = activation mostly above about 9.5%, no sharp cut-off; inactive = mostly below about 7.6%;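 note: 0% = cells with vehicle only and 100% = reference agonist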
HGIII-sPLA2 inh: Inhibits HGIII-sPLA2 liposome hydrolysis, primary screen. Q9NZ20. QFRET BODIPY PC-A2 liposome hydrolysis, fluorescence. inhibition, % at 12.2 µM. 0.56% of 370,000 active. AID 743126;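 active = inhibition above mean plus 3 SD of compounds lying within the high and low control bounds, cut at about 19% in these data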;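 note: 0% = median of test compound wells and 100% = no enzyme DMSO wells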
HTR2A ag: activates the mouse 5-HT2A serotonin receptor. P35363. CHO-K1 mHTR2A beta-arrestin complementation, luminescence; percent of 30 µM serotonin response. activation, % at 7.6 µM. 0.66% of 360,000 active. AID 624169;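 active = activation above a run cutoff, the mean activation of all tested compounds plus 3 SD, cut at about 14% in these data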;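 note: 0% = plate median of compound wells and 100% = 30 µM serotonin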
OPRM1-OPRD1 ag: agonists of human mu-delta opioid receptor heterodimerization; P35372+P41143; cells, OPRM1-OPRD1 heterodimerization, luminescence; activation, % at 9.3 µM; 0.3% of 340,000 active; AID 504326; in the data active = activation above about 18%;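 note: 0% = vehicle-treated cells and 100% = reference agonist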
OPRM1-D1 inv cf: OPRM1-OPRD1 heterodimer inverse agonism, confirmation; 20% of 580 active; inhibition, % at 9.3 µM; cells expressing OPRM1/OPRD1 heterodimer, luminescence; AID 504900; shares compounds with MOR-DOR inv ag; in the data active = inhibition above about 32%;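 note: 0% = cells with DMSO and 100% = wells lacking cells with DMSO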
HTR5A inv ctr2: HTR5A inverse agonism, opioid heterodimer counter-screen; shares compounds with MOR-DOR inv ag; inhibition, % at 9.3 µM; HTR5A-expressing cells, luminescence; 580 tested, under 10 active; call rule not given here;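 note: 0% = cells with DMSO and 100% = no-cell wells with DMSO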
* marks the source's active call; other numbers are inactive results; i = inactive; x = no result given.

SMILES	MOR-DOR inv ag	HTR5A inv ag	HTR5A ag	HGIII-sPLA2 inh	HTR2A ag	OPRM1-OPRD1 ag	OPRM1-D1 inv cf	HTR5A inv ctr2
CC(C)=Cc1oc2ccc([N+](=O)[O-])cc2c1N1CCOCC1	-5	7	-3	9	0	1	x	x
CCn1c(CNC(=O)COc2ccc(C(C)C)cc2)nnc1SCC(=O)Nc1ccccc1F	5	-5	5	-6	1	-1	x	x
C#CCN1C(=O)[C@]2(OCCC=C[C@H]2C)c2cc(OC)ccc21	x	x	x	4	x	x	x	x
CCC(OC(=O)CN1C(=O)C(=O)c2ccccc21)C(=O)Nc1ccccc1OC (stereo unspecified)	49*	23*	-8	5	-3	-6	3	-7
COc1ccc([C@H]2OC(=O)C[C@H]2C(=O)N2CCN(c3ccccc3Cl)CC2)cc1OC	x	x	x	-4	x	x	x	x
C=C(C)CN=c1scc(C)n1/N=C/c1ccco1	-20	-6	-2	4	1	3	x	x
C[C@H]1[C@@H](OC(=O)Nc2cccc(C(F)(F)F)c2)CC[C@@]23CCCN2C(=O)CCC[C@@H]13	x	x	x	16	x	x	x	x
Cc1cc(C(=O)N/N=C/c2cc(Br)cc([N+](=O)[O-])c2O)c2ccccc2n1	22*	11	-3	-5	-7	-4	-1	7
CC(C)C[C@H]1COc2ccc(Cl)cc2S(=O)(=O)N1Cc1cn(Cc2ccc(C(F)(F)F)cc2)nn1	x	x	x	5	x	x	x	x
Cc1ccc(C)c(S(=O)(=O)N=Nc2c(O)[nH]c3ccccc23)c1	46*	23	-8	2	-3	-8	19	9
O=C(CCC(=O)OCC(=O)c1cccc([N+](=O)[O-])c1)Nc1ccccc1Cl	77*	26	-12	1	-5	-17	-56	1
CCOC(=O)c1ccccc1OC(=O)NNc1ccccc1	37*	22	-6	0	0	-7	-18	-6
Cc1cc2nc(C)c(Cl)c(=O)n2[nH]1	7	-5	2	2	0	-1	x	x
CCN1C(=O)C(O)(C2COC(C)(C)CC2=O)c2cc(Br)ccc21 (stereo unspecified)	56*	-2	1	-1	-2	-9	-16	3
CC(=NNC(=O)CSc1nnc(-c2ccc(C(C)(C)C)cc2)n1-c1ccccc1)c1cccc2ccccc12	x	x	x	-5	x	x	x	x
COc1ccccc1CCn1cnc(-c2cccc(Br)c2)c1CC(C)C	x	x	x	3	x	x	x	x
CN1C(=O)NC(c2ccc(O)cc2)C2=C1CN(c1ccccc1)C2=O (stereo unspecified)	17	10	2	-2	-1	-3	x	x
Cn1cnc([N+](=O)[O-])c1S(=O)(=O)c1cccc(Cl)c1	29*	16	-3	5	-7	-4	-20	-90
O=S1(=O)N=C(N=Nc2c(O)[nH]c3ccccc23)c2ccccc21	25*	17	-2	-2	1	-4	-4	5
Cc1ccc(NNC(=O)C(=O)N2CCCCC2)cc1	28*	3	-1	2	2	-5	3	-6
COc1ccc(-c2csc3ncnc(N4CCN(c5cccc(C)c5C)CC4)c23)cc1	40*	-7	1	4	-3	-7	-176	-11
O=C(CSc1nnc(-c2ccccc2)n1-c1ccc(Cl)cc1)c1ccc(Cl)cc1	x	x	x	-2	x	x	x	x
O=C1NC[C@@H](c2ccccc2)OC(=O)[C@@H](Cc2ccc(F)cc2)CC/C=C/C[C@@H]1CC(=O)N(CCO)Cc1ccccc1	34*	10	-6	-33	-18	-6	9	26
CN1[C@@H](Cc2ccccc2)COc2cccc(N3CCCC3)c2S1(=O)=O	x	x	x	7	x	x	x	x
O=C(CNS(=O)(=O)c1ccccc1)N1CCCC1	15	2	1	-3	-1	-3	x	x
SMILES	MOR-DOR inv ag	HTR5A inv ag	HTR5A ag	HGIII-sPLA2 inh	HTR2A ag	OPRM1-OPRD1 ag	OPRM1-D1 inv cf	HTR5A inv ctr2
O=C(NNC(=O)c1ccc2nc[nH]c2c1)c1ccccc1	0	-16	6	10	0	0	x	x
COc1ccc(NC(=O)c2nc(S(=O)(=O)Cc3cccc(C)c3)ncc2Cl)c(OC)c1	35*	3	3	-4	-3	-7	-338	-20
Cc1cc(C(=O)OCC(=O)c2cccc([N+](=O)[O-])c2)c2ccccc2n1	60*	-3	-8	-6	4	-12	38*	18
O=C(Cc1ccccc1)NCC(=O)OCC(=O)c1ccc(Cl)c([N+](=O)[O-])c1	90*	26	-10	5	0	-15	70*	19
C[C@@H]1C[C@H](O)CCCCCC(=O)Cc2cc(O)cc(O)c2C(=O)O1	x	x	x	8	x	x	x	x
CCOCCCNC(=O)CN1C(=O)CSc2ccccc21	3	-12	4	6	0	-1	x	x
O=S(=O)(Nc1cccc2cccnc12)c1ccccc1	47*	9	-4	2	-9	-8	-33	12
COC(=O)C1CN(Cc2ccc(C)cc2)CCS(=O)(=O)N1Cc1cn(Cc2ccccc2)nn1 (stereo unspecified)	x	x	x	1	x	x	x	x
O=C(COC(=O)CN1C(=O)c2ccccc2C1=O)Nc1ccccc1[N+](=O)[O-]	-3	14	-6	13	-3	1	x	x
c1ccc2c(c1)nc(N1CCCCC1)c1ccccc12	-19	-6	2	-2	0	4	x	x
CCCCCCC[C@@H](C/C=C/CCC(=O)N(C)C/C(=C/Cl)C/C(=C\C(=O)N1CC(OC)=CC1=O)OC)OC	39*	-1	0	-9	-1	-8	-22	-120
Cc1nc2c3ccccc3n(CC(=O)c3ccc(F)cc3)c(=O)n2n1	31*	24	-8	-1	-4	-6	i	-19
Cc1ccc2ccccc2[n+]1CCCS(=O)(=O)[O-]	-1	-28	1	1	5	0	x	x
Cc1ccc(S(=O)(=O)N=Nc2c(O)[nH]c3ccccc23)cc1	50*	12	-4	2	6	-8	1	17
O=C1N=C(c2ccccc2)S/C1=C\c1cccs1	34*	-8	0	1	-1	-6	-434	-45
O=C(Nc1ccc(Br)cc1)OCCN1CCCC12CCC(c1ccccc1)CC2 (stereo unspecified)	x	x	x	-8	x	x	x	x
Cc1ccc(C(=O)NCC(=O)OCC(=O)c2ccc(C)c([N+](=O)[O-])c2)cc1	51*	7	-3	-11	-1	-10	42*	19
